High-throughput results deposited in PubChem by several laboratories.
BoNT F protease = inhibitors of Botulinum neurotoxin F light chain protease; Multiplex microsphere protease cleavage assay, flow cytometry; actives 0.22% (n = 360,000); AID 588497; inhibition, % at 10 µM; in the data active = inhibition above about 35%, passing the limit was not always enough; inconclusive = no clear call, values can overlap the other calls; note: plate controls were buffer without enzyme for full effect and enzyme alone for no effect
BoNT-A LC inh2 = blocks Botulinum neurotoxin A light chain protease; inhibition, % at 10 µM; actives 0.17% (n = 360,000); multiplex microsphere protease substrate cleavage, flow cytometry; AID 588499; note: plate controls were buffer without enzyme for full effect and enzyme alone for no effect
Anthrax LF prot = blocks Bacillus anthracis lethal factor protease; actives 0.12% (n = 360,000); P15917; AID 588501; inhibition, % at 10 µM; multiplex microsphere protease cleavage assay, LF; note: plate controls were buffer without enzyme for full effect and enzyme alone for no effect
Target sequence (P15917 whole entry, looked up): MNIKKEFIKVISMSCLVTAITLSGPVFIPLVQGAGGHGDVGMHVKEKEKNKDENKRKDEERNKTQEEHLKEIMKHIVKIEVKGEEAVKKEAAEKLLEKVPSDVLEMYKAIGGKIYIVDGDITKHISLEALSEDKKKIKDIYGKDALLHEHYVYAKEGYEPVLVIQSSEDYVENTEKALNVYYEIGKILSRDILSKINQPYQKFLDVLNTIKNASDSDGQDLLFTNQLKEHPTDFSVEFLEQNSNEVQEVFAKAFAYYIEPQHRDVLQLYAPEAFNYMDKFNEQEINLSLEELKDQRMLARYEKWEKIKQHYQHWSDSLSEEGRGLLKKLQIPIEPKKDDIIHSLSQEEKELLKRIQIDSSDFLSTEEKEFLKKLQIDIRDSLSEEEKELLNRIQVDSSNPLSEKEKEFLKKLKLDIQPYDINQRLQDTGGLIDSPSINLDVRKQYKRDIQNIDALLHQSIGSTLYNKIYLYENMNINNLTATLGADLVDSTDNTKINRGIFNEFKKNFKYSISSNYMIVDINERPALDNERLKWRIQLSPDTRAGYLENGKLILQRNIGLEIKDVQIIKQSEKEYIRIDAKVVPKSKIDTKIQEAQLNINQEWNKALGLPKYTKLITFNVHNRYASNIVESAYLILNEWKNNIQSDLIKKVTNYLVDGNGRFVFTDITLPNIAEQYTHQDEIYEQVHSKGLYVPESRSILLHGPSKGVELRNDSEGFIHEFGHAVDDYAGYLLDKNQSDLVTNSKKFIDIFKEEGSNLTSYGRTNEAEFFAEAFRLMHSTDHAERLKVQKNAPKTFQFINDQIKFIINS
Mtb FBA inh = inhibitors of M. tuberculosis fructose-bisphosphate aldolase | P9WQA3 | purified M. tuberculosis FBA, fluorescence read-out | inhibition, % at 1 µM | actives 2.3% (n = 360,000) | AID 588726; in the data active = inhibition above about 27%;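 note: 0% = vehicle and 100% = reference inhibitor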
GDH-TPI counter = GDH-TPI coupled enzyme inhibition counter-screen; GDH-TPI coupled enzyme counterscreen, NADH absorbance; inhibition, % at 4.8 µM; actives 1.2% (n = 360,000); AID 588335; in the data active = inhibition above about 30%;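 note: 0% = DMSO wells and 100% = wells lacking the enzyme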
Autofluor counter = counter-screen for toxin protease inhibitors: compound fluorescence; compound autofluorescence counterscreen, microsphere flow cytometry; stronger effect = higher value; fluorescence intensity (test concentration not listed); actives 3.1% (n = 360,000); AID 624483; in the data active = fluorescence intensity above about 16000; inconclusive = no clear call, values can overlap the other calls
Active calls of the source: *; ? = inconclusive; / = no result shown; + = active, no number. Shown are actives, neighbours in structure and some others; about 6.6% of the full set was active somewhere. Cut-off read from the data, not from the text of the source, unless noted: active = inhibition above about 30%; inconclusive = no clear call, values can overlap the other calls; inactive = below that.

SMILES	BoNT F protease	BoNT-A LC inh2	Anthrax LF prot	Mtb FBA inh	GDH-TPI counter	Autofluor counter
O=C(NC1CCN(Cc2nnnn2CCc2ccccc2)CC1)c1ccccc1F	5	3	-2	0	-1	22189*
CSc1ccccc1NC(=O)Nc1cccc(F)c1	-2	0	1	0	1	2526
N#CCSc1nc2ccc(N3CCCCC3)cc2c(=O)n1Cc1ccccc1	3	-1	2	3	18	29809*
CC1CCc2sc(C(=O)NC3CCCCC3)cc2C1 (stereo not drawn)	-8	0	3	3	3	4061
C=CCn1c(CCNC(=O)c2cccs2)nnc1SCC(=O)Nc1cccc(F)c1	14	10	1	2	-7	17039*
O=C(CNC(=O)c1ccccc1C(=O)O)c1ccccc1	3	0	3	2	-3	22929*
COC(=O)C(O)(c1ccc(NC(=S)NC(=O)c2ccccc2)cc1)C(F)(F)F (stereo not drawn)	-3	-3	-1	-1	6	16903*
Cc1cc(C(=O)N2CCN(S(C)(=O)=O)CC2)sc1-c1ccccc1	3	0	-1	1	-9	9585
COc1cc(-c2c(C#N)c(N)nc3c2CCCC3)cc(OC)c1OC	5	3	-1	3	9	7913
CC1=C(C(=O)OC(C)C)C(c2ccc(F)cc2)NC(=O)N1 (stereo not drawn)	-2	0	0	-3	8	16191*
CC#CCCCC(=O)Nc1cccc(C(=O)O)c1	7	6	-4	7	9	19921*
Clc1ccc(-c2ccc(/C=N/Nc3nncc(-c4ccccc4)n3)o2)cc1	-11	0	0	-2	4	4515
Cc1cccc(C)c1NC(=O)CN(c1ccccn1)S(=O)(=O)c1ccccc1	-2	-1	0	18	5	2041
O=S(=O)(Nc1nc2ccccc2nc1NCC1CCCO1)c1cccs1 (stereo not drawn)	-36	-2	-2	5	27	4846
COc1cccc(NC(=O)CSc2nnc(Cc3cccs3)n2-c2ccc(C)cc2)c1	7	?	-7	2	9	14630
c1ccc([C@H]2CN3C(=N2)Sc2ccccc23)cc1	-6	0	-7	1	4	2732
COc1ccc(NC(=O)CSc2nnc(-c3ccccc3C)n2C)cc1	1	?	-1	-1	-7	19446*
CC(C)NC(=O)c1ccc(-c2cc(C(F)(F)F)ccc2Cl)o1	-3	0	-2	4	5	22154*
CC[C@@]1(O)C(=O)OCc2c1cc1n(c2=O)Cc2cc3c(CN(C)C)c(O)ccc3nc2-1	-6	-1	-7	8	34*	4502
CN(Cc1nc2ccccc2c(=O)[nH]1)C(=O)C1CC(=O)N(c2cccc3ccccc23)C1 (stereo not drawn)	0	1	-2	0	-3	3709
CCOC(=O)C1CCCN(C(=O)c2ccc(F)c(C)c2)CC1 (stereo not drawn)	6	0	2	0	4	3983
CCCNC(=O)c1cc(C2CCCCN2S(C)(=O)=O)on1 (stereo not drawn)	-2	0	-6	-3	9	3530
CC(=O)Nc1ccc(S(=O)(=O)N2CCN(C(=O)c3cccnc3)CC2)cc1	-4	-1	-3	-2	-6	23558*
CC(C)NS(=O)(=O)c1ccc(NC(=O)CCc2ccccc2)cc1	6	4	-6	0	-3	21469*
O=C1CCCC2=C1C(c1ccncc1)n1c(nc3ccccc31)N2 (stereo not drawn)	-2	1	-6	+	14	4879
SMILES	BoNT F protease	BoNT-A LC inh2	Anthrax LF prot	Mtb FBA inh	GDH-TPI counter	Autofluor counter
O=c1oc2ccccc2cc1-c1nc(-c2cccs2)cs1	32	58*	41*	1	27	8352
Cc1ccc(S(=O)(=O)Cn2nnnc2CN(Cc2ccco2)CC2CCCO2)cc1 (stereo not drawn)	-4	0	-5	1	-8	3390
O=C1CCCC2=C1C1(CCCCC1)N=C(Nc1nc3ccccc3o1)N2	3	1	4	-6	51*	6192
Cc1ccc(C(=O)N/N=C\C=C\c2ccc(Br)cc2)cn1	2	0	-1	-3	35*	1964
CCCN(CC(=O)Nc1ccccc1C)C(=O)CCl	-10	0	-4	-3	-13	3945
COc1ccc(OCC(O)Cn2c(=N)n(Cc3ccccc3)c3ccccc32)cc1 (stereo not drawn)	-7	0	-8	0	-2	9484
COc1ccccc1CNC(=O)C1CCCN(S(=O)(=O)c2c(C)[nH]c(=O)[nH]c2=O)C1 (stereo not drawn)	?	1	0	65*	5	4632
Cn1c(=O)oc2cc(S(=O)(=O)N3CCN(c4cccc(Cl)c4)CC3)ccc21	1	2	0	1	3	22890*
O=C(Cn1nc(C(F)F)cc1C(F)F)NNC(=S)Nc1ccc(Cl)cc1	-4	-4	-1	-2	2	23616*
CCC(C)[C@H](NC(=O)NCc1cccs1)C(=O)O (stereo partly drawn)	7	0	-6	-1	2	2260
Cc1oc(=O)c(NC(=O)c2cccc(Cl)c2)cc1C(=O)c1ccccc1	1	?	0	-2	15	21979*
COc1ccc(CN2CCc3c([nH]c4ccccc34)C2)cc1Br	-36	5	-17	11	43*	8951
CCCCCCCCN1C(=O)[C@H](CC(=O)N2CCSCC2)C[C@@]2(C(=O)OCC)CCCC=C12	-8	-1	-9	/	/	4430
CCc1ccccc1-n1c(-c2ccncc2)n[nH]c1=S	-2	-2	-3	-3	-1	22962*
COc1ccc(S(=O)(=O)NC(C)C(=O)Nc2ccccc2)cc1Cl (stereo not drawn)	0	-2	2	3	9	6053
Clc1cccc(Cl)c1Cn1cc(Br)cn1	3	1	-1	-2	6	16279*
COc1ccc(N2C(=O)C3C4C=CC(C4)C3C2=O)c([N+](=O)[O-])c1 (stereo not drawn)	1	0	-1	2	1	3455
COC(=O)c1cc(NC2c3ncccc3C(=O)N2Cc2ccccc2)cc(C(=O)OC)c1 (stereo not drawn)	-2	1	2	0	9	16375*
CC1CCN(c2ncnc3c2cnn3-c2ccccc2)CC1	1	2	-3	2	7	4149
COc1ccccc1NC(=S)N1CC(C)(C)C1=O	-12	0	6	-3	7	4168
O=c1cc(N2CCN(c3ccccc3)CC2)[nH]c(=O)n1-c1ccccc1Cl	-6	-4	-2	-4	-9	21259*
O=c1c([N+](=O)[O-])cccn1Cc1cccc(Cl)c1	-1	-1	0	6	1	4281
COc1ccc(C2=NOC(C(=O)NCc3ccco3)C2)cc1 (stereo not drawn)	9	8	-14	7	5	20757*
N=c1c(S(=O)(=O)c2ccc(Cl)cc2)cc2c(=O)n3ccccc3nc2n1CC1CCCO1 (stereo not drawn)	11	1	3	23	1	5076
CCOC(=O)c1c(NC(=O)C2C3CCC(O3)C2C(=O)O)sc2c1CCC(CC)C2 (stereo not drawn)	3	0	-2	10	5	4757
CCN(C(=O)CSc1ncccn1)c1c(N)n(Cc2ccccc2)c(=O)[nH]c1=O	-2	0	-2	-4	-2	5427
